{"source": "PubChem BioAssay (NCI)", "note": "About 83,000 compounds went through this panel and 20% of them were active in at least one assay; those are over-represented in the sample as a whole.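 A percent growth of 40 corresponds to 60% growth inhibition; 0 means no net growth; -100 means all cells died. Active threshold: below 10.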 Unmarked numbers belong to inactive results. The source made the active and inactive calls.", "data": [{"system": "KM12 colon", "assay": "NCI-60 one-dose screen, 48 h (100 = growth as untreated, 0 = no growth, -100 = all killed)", "conditions": "10 µM unless noted", "values": [{"smiles": "COc1c(B(O)O)cccc1-c1nc2ccc3[nH]ncc3c2c2c1C1CCC2C1", "note": "(stereo unspecified)", "growth": "25.3%"}, {"smiles": "O=C(Nc1ccc(Cl)cc1F)c1cc(F)ccc1O", "growth": "0.993% (active)"}, {"smiles": "O=c1oc2ccc(I)cc2c(=O)n1-c1ccc(I)cc1F", "growth": "-10.7% (active)"}, {"smiles": "NCCNc1nc2ccc(F)cc2c2c(=O)c3cc(F)ccc3sc12", "growth": "17.8%"}, {"smiles": "O=C(Nc1ccc(Br)cc1F)c1cc(F)ccc1O", "growth": "0.627% (active)"}, {"smiles": "Cc1ccc(Nc2nc(N)c3ccccc3n2)cc1Cl", "growth": "56%"}, {"smiles": "O=C1c2cc(I)ccc2Oc2cc([N+](=O)[O-])ccc2N1c1ccc(Cl)cc1F", "growth": "81.2%"}, {"smiles": "CC1=C(C(=O)OCC2CCN(C(=O)OC(C)(C)C)CC2)[C@H](c2cccc(Br)c2)C2=C(CC(C)(C)CC2=O)N1", "growth": "25%"}, {"smiles": "O=C(c1ccccc1)N(C(=S)NCCc1ccc(Cl)cc1)c1ccc(Cl)cc1", "growth": "26.8%"}, {"smiles": "O=c1oc2ccc(Br)cc2c(=O)n1-c1ccc(F)cc1F", "growth": "4.24% (active)"}, {"smiles": "O=C(Nc1ccc(Br)cc1F)c1cc(I)ccc1O", "growth": "6.15% (active)"}, {"smiles": "O=c1oc2ccc(Cl)cc2c(=O)n1-c1cc(C(F)(F)F)cc(C(F)(F)F)c1", "growth": "-31.5% (active)"}, {"smiles": "O=c1oc2ccc(Br)cc2c(=O)n1-c1ccc(I)cc1F", "growth": "-18% (active)"}, {"smiles": "O=c1oc2ccc(-c3ccc(F)cc3F)cc2c(=O)n1-c1cccc(C(F)(F)F)c1", "growth": "3.37% (active)"}, {"smiles": "O=c1oc2ccc(F)cc2c(=O)n1-c1ccc(Br)cc1F", "growth": "0.328% (active)"}, {"smiles": "O=c1oc2ccc(I)cc2c(=O)n1-c1ccc(Br)cc1F", "growth": "-4.63% (active)"}, {"smiles": "Cc1nc(Nc2ccccn2)sc1C(=O)/C=C/c1ccc(Cl)cc1", "growth": "8.26% (active)"}, {"smiles": "Nc1cccc(Nc2cc(S(=O)(=O)O)c(N)c3c2C(=O)c2ccccc2C3=O)c1", "growth": "105%"}, {"smiles": "COc1ccc2sc(N(Cc3cccnc3)C(=O)c3ccc(C#N)cc3)nc2c1", "growth": "75.8%"}, {"smiles": "COc1cccc(C2=NN3C(C2)c2ccccc2OC3c2ccc(/C=C3\\SC(=O)NC3=O)cc2)c1", "note": "(stereo unspecified)", "growth": "94.6%"}, {"smiles": "O=C1c2cc(Br)ccc2Oc2cc([N+](=O)[O-])ccc2N1c1ccc(I)cc1F", "growth": "100%"}, {"smiles": "O=c1oc2ccc(Cl)cc2c(=O)n1-c1ccc(Cl)cc1F", "growth": "-9.11% (active)"}, {"smiles": "COc1ccc(C2C3=C(COC3=O)N(CCO)c3cc4c(cc32)OCCO4)cc1", "note": "(stereo unspecified)", "growth": "49%"}, {"smiles": "CC[C@]1(O)C[C@@H]2CN(CCc3c([nH]c4ccccc34)[C@@](C(=O)OC)(c3cc4c(cc3OC)N(C)[C@H]3[C@@](O)(C(=O)OC)[C@H](OC(=O)CCCBr)[C@]5(CC)C=CCN6CC[C@]43[C@@H]65)C2)C1", "growth": "7.23% (active)"}, {"smiles": "O=C1c2cc(Cl)ccc2Oc2cc([N+](=O)[O-])ccc2N1c1ccc(F)cc1F", "growth": "94.6%"}, {"smiles": "CC[C@]1(O)C[C@@H]2CN(CCc3c([nH]c4ccccc34)[C@@](C(=O)OC)(c3cc4c(cc3OC)N(C)[C@H]3[C@@](O)(C(=O)OC)[C@H](OC(C)=O)[C@]5(CC)C=CCN6CC[C@]43[C@@H]65)C2)C1", "growth": "8.64% (active)"}, {"smiles": "O=c1c2cc(F)ccc2sc2c(NCCCNCCO)nc3ccc(Cl)cc3c12", "growth": "44%"}, {"smiles": "COc1cc2cc3c(=O)n4c(cc5cc(OC)ncc54)c(=O)n3c2cn1", "growth": "105%"}, {"smiles": "Nc1ccc(-c2nn3c(CCC(=O)c4nc5ncccc5[nH]4)nnc3s2)c(O)c1", "growth": "98.5%"}, {"smiles": "O=c1oc2ccc(Br)cc2c(=O)n1-c1ccc(Cl)cc1F", "growth": "-14.7% (active)"}, {"smiles": "COc1ccc(/C=C2\\NC(=O)NC2=O)cc1O", "growth": "102%"}, {"smiles": "O=C(c1ccccc1)N(C(=S)NCCc1ccc(Cl)cc1)c1ccccc1", "growth": "52.3%"}, {"smiles": "O=c1oc2ccc(Cl)cc2c(=O)n1-c1ccc(F)cc1F", "growth": "5.64% (active)"}, {"smiles": "CC(C)C[C@H](C(=O)N[C@@H](C)C(N)=O)N1CC=CCN(O)S1(=O)=O", "growth": "109% [5 µM]"}, {"smiles": "O=C(Nc1ccc(Cl)cc1F)c1cc(I)ccc1O", "growth": "62%"}, {"smiles": "O=C(CCc1nnc2sc(Cc3ccccc3Cl)nn12)c1nc2ncccc2[nH]1", "growth": "97.1%"}]}]}
